Out of some 69,000 compounds screened, about 8,600 (12%) showed an effect of 50% or more. This is one part of a sample in which strong results are shown more often than they occur.
system: Plasmodium berghei; experiment: Screen against P. berghei liver stage (PbLuc), transformed with Luciferase, at 10uM; assay type: functional, HepG2; conditions: tested at 10 uM

SMILES	INHIBITION
O=C(O)[C@]12CCCN(Cc3ccsc3)C[C@H]1CN(c1ncccn1)C2	-10.3%
CC(C)(C)CN1CCCC2(CCN(C(=O)c3cn[nH]c3)C2)C1 (configuration not stated)	68%
Cc1nnc(N2CC[C@@H](OCC3CC3)[C@@H](Cc3ccccc3)C2)s1	92.5%
COCC1CN(C(=O)Cc2cccs2)Cc2nnn(C)c21 (configuration not stated)	26.3%
Cc1ccc(N2CCO[C@H]3[C@H](OCC(=O)N4CCCC4)CC[C@@H]32)cc1	-2.03%
CCn1ncc2c1C(COCC1CC1)CN(S(=O)(=O)N(C)C)C2 (configuration not stated)	35.1%
O=C(Cc1cccc(O)c1)NCCNc1nccc(C(F)(F)F)n1	0.71%
NC(=O)Cn1cc(NC(=O)N2CCSCC2)cn1	-15%
Cc1n[nH]c(CCC(=O)N2CCOC(Cc3ccc(F)cc3)C2)c1C (configuration not stated)	55.4%
O=C(NCCCO)Nc1cnc2cc(Cl)ccc2c1O	54.4%
Cc1cnc(N2CCN3C[C@H](OCc4ccccn4)C[C@H]3C2)nc1	42.3%
CC(c1cccc(-c2ncccc2F)c1)N(C)C (configuration not stated)	-17.4%
Cc1cc(C)c(CNC(=O)NCCNc2ncccn2)c(=O)[nH]1	25.7%
Cc1cnn(CC2CN(Cc3nc(-c4cccnc4)no3)CCO2)c1 (configuration not stated)	-4.94%
COCCCn1ccc(NS(=O)(=O)c2cc(F)c(C)cc2F)n1	23.1%
O=c1[nH]cc(Nc2ccc(Cl)cc2)c(=O)[nH]1	15.4%
Cc1cnn(CC2CN(CC(=O)Nc3c(C)nn(C)c3C)CCO2)c1 (configuration not stated)	26.4%
O=C(NC1CCC1)C1=NOC2(CCN(Cc3ccco3)C2)C1 (configuration not stated)	64.9%
Cc1c[nH]nc1C1CN(c2ncccn2)CCO1 (configuration not stated)	14.575%
CNS(=O)(=O)c1ccc(CNC(=O)Nc2cc(C)on2)s1	24.3%
COc1cc(CNC(C)Cn2cccn2)cc(Cl)c1OC (configuration not stated)	-3.7%
CC(C)c1nnc2n1CCN(CCS(=O)(=O)c1ccccc1)C2	4.71%
O=C(CO)N1CCC(c2ccnc(Nc3cc(C(F)(F)F)ccn3)n2)C1 (configuration not stated)	20.2%
O=c1ccc(-n2ccnc2)nn1CCNS(=O)(=O)c1ccc(Br)cc1	59.3%
CCC(Nc1cccc(OC)c1)C(=O)NCc1ccc2[nH]c(=O)[nH]c2c1 (configuration not stated)	-0.27%
CCSc1cncc(N2CCC(C(=O)NC(C)C(C)C)CC2)n1 (configuration not stated)	-26.2%

SMILES	INHIBITION
Fc1ccc(CN2CCc3ncnc(C4CC4)c3CC2)cc1	39.5%
Cc1nc2c(c(NCC(O)c3ccccc3Cl)n1)CCNCC2 (configuration not stated)	-32.6%
Cn1cccc1CNC(=O)N(CCO)C1CCCc2ccccc21 (configuration not stated)	26.8%
O=C(Nc1ccc(OC(F)F)cc1)N1CCC(c2nnc[nH]2)CC1	63.3%
O=C(NCCn1ccc(-c2ccncc2)n1)c1ccc2c(c1)OCO2	64.5%
Cc1ncc(C(=O)N2CC(C(=O)N3CCCCCC3)C2)c(C)n1	27.7045%
O=C(CC1CN(Cc2ccccc2)CCO1)Nc1ccsc1 (configuration not stated)	31.3%
CN(C)C(=O)c1ccc2ccc(N3CCN(CC4CC4)CC3)n2c1	38.3%
C[C@@H]1CN(c2nc3c(cc2C(N)=O)CCC3)CC[C@@]1(O)C1CCC1	-2.93%
Cc1ccc(Oc2ncccc2CNC(=O)NC2CCCCC2)cn1	19.4%
CS(=O)(=O)N1CC[C@]2(C[C@H](Oc3ccccn3)CO2)C1	-23.4%
Cc1nnc(CN2CCN(C(C)c3nc(C4CC4)no3)CC2)o1 (configuration not stated)	-33.7%
CCOc1ccc(CN(C)C(=O)c2nc(N3CCCC3)ncc2Cl)cc1	24.8%
Cn1nnnc1SCCNC1CCN(c2ccc3c(c2)OCO3)CC1	65%
CNC(=O)[C@@]12CCO[C@@H]1CCN(Cc1scnc1C)C2	19%
CN(Cc1cnn(C)c1)C(=O)NCc1ccc2c(c1)OCCO2	-26.85%
NC(=O)c1cccc2nc([C@H]3CCN(Cc4ccccc4F)C3)[nH]c12	14.9%
Cc1nn(C)c2cnn(Cc3ccc(C(=O)N4CCCCC4)o3)c12	21.7%
CNC(=O)[C@@]12CCO[C@@H]1CCN(Cc1cccc(C)c1)C2	38.1%
Cc1ccc(CN2C[C@@H]3CCCO[C@@H]3[C@H](N(C)Cc3ccco3)C2)s1	-15.1%
COc1ccc(CCC2CCCCN2)cc1 (configuration not stated)	49.6%
O=c1[nH]c(NCc2cccc(-c3ccccc3)c2)nc2c1CCNC2	21.9%
Cn1nc(CN2CCCCC2)c2c1CN(C(=O)c1cccc(C#N)c1)C2	46.3%
CN1CCCN(C(=O)c2cc(-c3cc[nH]n3)n3ccccc23)CC1	47.5%
Cc1noc([C@H]2C[C@@H]3CCN(C(=O)N(C)C)C[C@H]3O2)n1	54.6%
OCC(CO)Nc1nc(C(F)F)nc2ccccc12	51.9%

Reference: ChEMBL document CHEMBL4513216, “Probing the Open Global Health Chemical Diversity Library for Multistage-Active Starting Points for Next-Generation Antimalarials” (ACS Infect Dis, 2020)
